Screens: PubChem BioAssay, National Center for Advancing Translational Sciences (NCATS)
TRHR ag: qHTS for Small Molecule Agonists and Allosteric Enhancers of Human TRH Receptor: Primary Screen for Agonists. activation, % at 2 µM. TRHR cells, calcium flux fluo-8, FDSS agonist mode. 360,000 tested, 0.18% active. AID 493084, 2011. Thyrotropin-releasing hormone receptor (Homo sapiens), P34981
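Fluo-8-loaded TRHR cells; 10 s baseline, compound added, kinetic Ca2+ fluorescence read 1/s, agonist mode.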
TRHR enhancer: qHTS for Small Molecule Agonists and Allosteric Enhancers of Human TRH Receptor: Primary Screen for Enhancers. Thyrotropin-releasing hormone receptor (Homo sapiens), P34981. TRHR cells, fluo-8 calcium fluorescence, EC20 TRH enhancement. enhancement, % at 2 µM. 360,000 tested, 0.66% active. AID 493056, 2011; in the data active means enhancement above about 30%
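TRHR-expressing cells loaded with fluo-8 calcium dye were read kinetically (ex 480/em 530) during compound addition, then stimulated with an EC20 of TRH (10 nM final). Enhancement of the Gq-mediated intracellular calcium response was scored.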
USP1 inh: Inhibitors of USP1/UAF1: Primary Screen | Potency, µM (top dose mostly 57.1 µM), usual class: inhibitors | 390,000 tested, 0.23% active | AID 743255, 2014 | recombinant USP1/UAF1, Ub-Rhodamine cleavage fluorescence | Ubiquitin carboxyl-terminal hydrolase 1 (Homo sapiens), O94782; active means well fitted inhibition curve with a large enough effect; inconclusive means small, poorly fitted or top-dose-only effect; inactive means no such curve, though single readings can be large or run the other way; further: nearly all actives have a fitted effect of over 60% in size
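1 nM enzyme complex + cpd, 15 min RT; start with Ub-Rho 150nM final; kinetic fluorescence ex 480/em 540, 6 reads q60 s. Buffer 50mM HEPES pH 7.8, 0.5mM EDTA, 0.1 mg/ml BSA, 1mM TCEP, 0.01% Tween-20.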
D1 agonist: Allosteric Agonists of the Human D1 Dopamine Receptor: qHTS | D(1A) dopamine receptor (Homo sapiens), P21728 | HEK293 T-REx D1 cells, calcium flux, agonist mode | activation, % at 2 µM | 360,000 tested, 1% active | AID 504660, 2011
Target sequence (P21728 whole entry, looked up): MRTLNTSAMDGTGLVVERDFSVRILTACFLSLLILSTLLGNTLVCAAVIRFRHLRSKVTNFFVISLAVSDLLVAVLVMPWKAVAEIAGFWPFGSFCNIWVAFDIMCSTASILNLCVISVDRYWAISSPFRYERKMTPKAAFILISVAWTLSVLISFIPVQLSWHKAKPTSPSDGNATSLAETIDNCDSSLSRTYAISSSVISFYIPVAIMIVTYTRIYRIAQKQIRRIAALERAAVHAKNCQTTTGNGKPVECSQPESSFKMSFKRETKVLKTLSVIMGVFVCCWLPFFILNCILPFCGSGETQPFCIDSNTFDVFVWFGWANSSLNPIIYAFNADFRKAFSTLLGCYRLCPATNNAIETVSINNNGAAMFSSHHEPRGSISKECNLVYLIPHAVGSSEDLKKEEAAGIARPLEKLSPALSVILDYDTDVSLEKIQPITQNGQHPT
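Tetracycline-induced HEK293 TREx D1 cells, force-coupled to calcium signalling, were dye-loaded with a no-wash calcium kit. Compound was pin-added after a 10 s baseline. Fluorescence was read kinetically at 1 cycle/s for 180 s, with calcium rises flagged as agonism.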
D1 PAM: Potentiators of Human D1 Dopamine Receptor: qHTS | AID 504651, 2011 | potentiation, % at 10 µM | 360,000 tested, 0.036% active | D(1A) dopamine receptor (Homo sapiens), P21728 | HEK293 TREx D1 cells, calcium flux, dopamine EC20 potentiation; in the data active means potentiation above about 30%
D1 antag: Antagonist of Human D 1 Dopamine Receptor: qHTS. HEK293 TREx D1 cells, calcium flux, dopamine EC80; active compounds read low. 360,000 tested, 3.2% active. activity change, negative = inhibition, % at 10 µM. D(1A) dopamine receptor (Homo sapiens), P21728; in the data active means activity change below about -30%
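Using tetracycline-induced force-coupled D1 Hek293 cells and a calcium dye, signals were followed for 180 s after compound, then for 180 s after EC80 dopamine, to detect inhibitors.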
Of the large screens only hits and unclear results are named; the others gave an inactive call; ! = not confirmed by another sample. Most compounds without a hit are left out; they make up all but 4.4% or so of the library. Unless noted, no stated cut-off is given here; in the data, active means activation above about 30%; inactive means the rest.

CCOC(=O)C1CCN(C(c2ccc(SC)cc2)c2c(O)cc(C)n(Cc3ccco3)c2=O)CC1 (configuration not stated)	none
CCCOc1ccc(CNC(=O)c2ccc(C)c(-n3c(C)nc4cccnc43)c2)cc1	none
COc1cc(C2CC(=O)NC3=C2C(=O)CC(C)(C)C3)cc(OC)c1O (configuration not stated)	none
COc1ccc(NC(=O)c2cccc(N3C(=O)C4CC=C(C)CC4C3=O)c2)c(OC)c1 (configuration not stated)	D1 antag -51
COc1ccccc1N1CCN(C(=O)CCc2c[nH]c3ccccc23)CC1	D1 antag -38.4
CCOc1ccc(-c2cnc(NCc3cccc4ccccc34)n2CCOC)cc1	D1 antag -58
COC(=O)c1ccccc1NC(=O)Cn1c(=O)n(-c2cccc(OC)c2)c(=O)c2c(C)c(C(=O)N(C)C)sc21	D1 antag -35
O=C(c1nc(-c2ccc(Cl)cc2)n2c1CCCCC2)N1CCN(c2ccc(F)cc2)CC1	none
CN1CCN(S(=O)(=O)c2ccc(SCCOc3ccc(Cl)cc3)nc2)CC1	D1 antag -44
COc1ccc(NC(=O)C2C(=O)N(C)C3(C)CC2c2ccccc2O3)cc1 (configuration not stated)	D1 antag -32.1
COc1cc(/C=C(\C#N)C(=O)NCC2CCCO2)ccc1O (configuration not stated)	none
COc1ccc(CCC(=O)NCCS(=O)(=O)N2CCN(c3ccccc3OC)CC2)cc1	D1 antag -33.0
COc1cc(C2C3=C(CC(C)(C)CC3=O)Nc3ccccc3N2C(C)=O)cc(OC)c1OC (configuration not stated)	D1 antag -32.4
COc1ccc(C(=O)N/N=C(/C)c2cccc(NC(=O)c3ccncc3)c2)cc1OC	none
COc1ccc(C(C(=O)NCc2ccccc2)N(C(=O)Cn2nnc3ccccc32)c2ccc(OC)cc2)cc1 (configuration not stated)	none
Cc1cccc(C(C)C)c1NC(=O)c1ccc2c(c1)CCN2S(C)(=O)=O	none
CC(C)NC(=O)CN1C(=O)CCn2nc(-c3cn(C)c4ccccc34)cc21	USP1 inh inconclusive
Cc1ccccc1C1CC(c2ccc(Br)cc2)Nc2nc(N)nn21 (configuration not stated)	TRHR enhancer 40.2
CCCOc1cccc(C2c3c(oc4cc(C)c(C)cc4c3=O)C(=O)N2CCCN2CCOCC2)c1 (configuration not stated)	none
CCOC(=O)CN(C(=O)CSc1nnc(C)n1-c1ccccc1)c1cccc([N+](=O)[O-])c1	none
COc1cccc(C2CC(c3cccc(Br)c3)n3ncnc3N2)c1 (configuration not stated)	D1 antag -56.5
FC(F)(F)c1cc(CCN2CCNC[C@H]2Cc2cccc3ccccc23)cc(C(F)(F)F)c1	D1 agonist 45
Cc1nnc(SCC(=O)Nc2sc3c(c2C(N)=O)CCC(C)C3)[nH]c1=O (configuration not stated)	D1 antag -47
Cc1ccc(CNC(=O)CCSCc2cnn(-c3ccccc3)c2-n2cccc2)cc1	D1 antag -34
CCn1c(=O)n(CC)c2cc(N3CCCC3)c(NC(=O)Nc3cc(C)cc(C)c3)cc21	D1 agonist 40
CCc1cccc(C)c1NC(=O)C1=C(C(=O)O)CCCC1	D1 antag -82
Cc1[nH]c(C)c(S(=O)(=O)N2CCN(c3ccc(Cl)cc3)CC2)c1C(=O)N1CCCC1	D1 antag -34
COc1ccc(OC)c(NS(=O)(=O)c2ccc(N3CCCC3=O)cc2)c1	TRHR enhancer 33.9
COc1ccc(OC)c(CNS(=O)(=O)c2ccc(-c3coc(C)n3)cc2)c1	none
O=C1CC(c2ccccc2)Cc2[nH]c(=O)c(C(=O)Nc3ccc(OC(F)(F)F)cc3)cc21 (configuration not stated)	USP1 inh inconclusive
O=C(NCc1ccccn1)NC12CC3CC(CC(C3)C1)C2	D1 antag -82
CC(NC(=O)COC(=O)c1ccco1)C12CC3CC(CC(C3)C1)C2 (configuration not stated)	none (no result: USP1 inh)
COc1cc(C2CC(=O)c3cnc(NC(=O)COc4ccccc4)nc3C2)cc(OC)c1OC (configuration not stated)	D1 antag -30.0
COc1ccc(S(=O)(=O)N(CC(=O)Nc2ccc(OC)cc2OC)c2ccc(Cl)cc2)cc1	none
c1ccc(-c2cnnc(SCc3cn4cccnc4n3)n2)cc1	none
Cc1c(C)n(C)c2ccc(C(=O)NCCc3ccc(Cl)cc3)cc12	D1 antag -59.2
COc1ccccc1NS(=O)(=O)c1ccc(N/N=C/c2c(C)nn(-c3ccccc3)c2N2CCCC2)c([N+](=O)[O-])c1	none
CN1CCN(C(=O)CSc2nnc(COc3ccc(Cl)cc3)o2)CC1	D1 antag -37 (no result: D1 PAM)
Cn1nnnc1Sc1ncnc2scc(-c3ccccc3C#N)c12	none (no result: USP1 inh)
O=C(CSc1ccccn1)N1CCCC(Nc2ccccc2)C1 (configuration not stated)	none
CC1(C)O[C@H]2[C@@H](O1)[C@@H](C(=O)Nc1cc(F)ccc1F)O[C@@H]1OC(C)(C)O[C@@H]12	none
COc1ccccc1C(=O)Nc1c(C(=O)N2CCN(c3ccc(F)cc3)CC2)oc2ccccc12	none
CCC(=O)N1CCN(c2ccc(NC(=O)c3cc4ccccc4o3)cc2Cl)CC1	none
O=[N+]([O-])c1ccc(Nc2c3ccccc3nc3ccccc23)cc1	none
Cc1cccc(-n2cc(-c3ccccc3)c3c(=O)[nH]cnc32)c1	D1 antag -45
O=C(Nc1cccc(C(F)(F)F)c1)Nc1cccs1	USP1 inh inconclusive, D1 antag -44.4
Cc1nn(-c2ccccc2)c2sc(C(=O)Nc3ccc(Cl)cc3Cl)cc12	USP1 inh inconclusive, D1 antag -82.8
COCCN1CCCC(CNCc2cn(C)nc2-c2ccc(Oc3ccccc3)cc2)C1 (configuration not stated)	none
Cc1nnc(SCCn2c(N3CCCCCC3)nc3c2c(=O)[nH]c(=O)n3C)s1	none
CCOC(=O)Cn1nc(C)cc1NC(=O)c1ccncc1	TRHR enhancer 34
c1ccc2c(c1)oc1c(NCC3CCCO3)ncnc12 (configuration not stated)	TRHR enhancer 37
